Measured values: the supplement of paper PMC6555819

Legend:
Assay in all cases: PBM binding z-score (relative to random genomic background probes); higher = stronger binding; sequences stand for … in GC…GCGATTGACAGCGTAGAATGAAGG
[1] = tested on: FXR:RXRa (NR concentration 270 nM, RXRa partner concentration 90 nM)
Method in brief: (§1)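 Binding buffer was PBS pH 7.4 with 2% milk, 0.02% Triton X-100, 1 mM DTT, 0.2 mg/mL BSA and 0.4 mg/ml salmon testes DNA. In it, ligand-free nuclear receptor dimers were incubated 1 h on custom Agilent 4×180K protein-binding microarrays carrying double-stranded probes. Antibodies against each partner (one per run) detected binding, and z-scores were calculated against random background probes after regression normalization of scanned fluorescence.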

[2] = tested on: LXRa:RXRa (NR concentration 270 nM, RXRa partner concentration 90 nM)
Method in brief: as §1

[3] = tested on: LXRa homodimer (NR concentration 270 nM)
Method in brief: as §1

[4] = tested on: LXRb:RXRa (NR concentration 270 nM, RXRa partner concentration 90 nM)
Method in brief: as §1

[5] = tested on: LXRb homodimer (NR concentration 270 nM)
Method in brief: as §1

[6] = tested on: PPARa:RXRa (NR concentration 270 nM, RXRa partner concentration 90 nM)
Method in brief: as §1

[7] = tested on: PPARg:RXRa (NR concentration 180 nM, RXRa partner concentration 90 nM)
Method in brief: as §1

[8] = tested on: PPARg:RXRa 270nM:90nM, anti-RXR (NR concentration 270 nM, RXRa partner concentration 90 nM)
Method in brief: as §1

[9] = tested on: PPARg:RXRa 30nM:10nM, anti-RXR (NR concentration 30 nM, RXRa partner concentration 10 nM)
Method in brief: as §1

[10] = tested on: PPARg:RXRa 90nM:30nM, anti-RXR (NR concentration 90 nM, RXRa partner concentration 30 nM)
Method in brief: as §1

| Sequence | PBM binding z-score [1] | PBM binding z-score [2] | PBM binding z-score [3] | PBM binding z-score [4] | PBM binding z-score [5] | PBM binding z-score [6] | PBM binding z-score [7] | PBM binding z-score [8] | PBM binding z-score [9] | PBM binding z-score [10] |
| --- | --- | --- | --- | --- | --- | --- | --- | --- | --- | --- |
| CCGACTGGGGCATAAGGTGACCATAAGCCAGCCC | -0.111 | -0.426 | -0.561 | -0.432 | -1.62 | 1.3 | 2.04 | 2.92 | 0.757 | 2.38 |
| AGAATGAGGTTACCAAAGATCAGGGGAACGCTTG | 1.87 | 6 | -0.402 | 3.15 | -0.39 | 3.44 | 2.74 | 2.72 | 1.04 | 2 |
| CCGACTGGGGCAGAAAGGTTACTATACCATCCGG | -0.369 | -0.0108 | -0.29 | 0.722 | -1.04 | 1.5 | 1.63 | 2.14 | 0.485 | 1.52 |
| CATACTGGGCCACGAAAGGTCATTGATTCAGTGA | 3.98 | 5.28 | 5.21 | 4.44 | 0.817 | 4.52 | 4.46 | 4.67 | 1.9 | 3.84 |
| CGAATTAGGTCAAGGACAGTGAATCTCCGCACGC | 4 | 2.54 | 0.286 | 1.97 | 0.123 | 4.92 | 6.8 | 6.22 | 3.82 | 5.57 |
| TCTATTAGTTGAAGGGCAAACGACGAGTCCGTTT | 0.768 | 1.24 | 0.6 | 1.3 | 0.637 | 1.43 | 0.285 | 2.43 | 3.63 | 2.94 |
| GCTTGTAGATCAAGGTTATGAAAGACTAAGCTAA | 0.138 | 0.572 | -0.505 | 0.452 | -0.591 | 1.3 | 0.656 | 0.989 | 0.21 | 0.553 |
| CGTCCAAGGTCAATACTAGGTCAGTGAAAGCATT | 6.7 | 5.42 | 3.65 | 4.71 | 1.55 | 5.33 | 4.52 | 4.7 | 2.1 | 3.73 |
| ACTAGTTCGTCAGCTGAGGTCACACACAATTCGG | 3.55 | 3.53 | 2.68 | 4.09 | 0.796 | 4.03 | 1.75 | 2.28 | 0.594 | 1.5 |
| TCGAGTAGGTTACCTATGGGGCATTCAGCTTTCT | 0.0442 | 1.74 | -0.775 | 0.927 | -1.31 | 1.24 | 0.475 | 1.01 | 1.17 | 1.17 |
| TCGATTAGGTTAGTCGGGGCATTCAGCCAACATA | 0.428 | 0.421 | -0.073 | 0.839 | -0.164 | 0.801 | -0.279 | 1.29 | 2.61 | 1.79 |
| CAAACTAGGTCAACAGGTCAAAGTCCGCTTCCCG | 6.05 | 5.38 | 3.92 | 4.38 | 1.14 | 6.02 | 9.26 | 7.93 | 6.55 | 8.02 |
| ACTAGCAGGCCAAGTTTTGGTCACTCAAACAAAG | -0.294 | -0.403 | -0.274 | -0.34 | -0.558 | -0.0813 | -0.156 | -0.261 | -0.692 | -0.457 |
| CAAACTAGGTCAACGGTCAAAGTCGAGCCAACCA | 5.58 | 4.31 | 2.25 | 3.09 | 0.978 | 6.16 | 11 | 9.5 | 8.86 | 11 |
| TCATATAAGTAAATGCTAGGTGAAAGTCCGATCT | 1.12 | 1.03 | 0.543 | 0.645 | 0.419 | 1.3 | 0.711 | 2.49 | 4.34 | 3.6 |
| CCTAGTTGATCAAGGTCACACACGCTATAGGTAC | 4.38 | 4.15 | 2.75 | 4.06 | 1.42 | 4.36 | 2.96 | 3.19 | 1.28 | 2.24 |
| ATACCAAGGTGATCGTGAGATCGTTGATACTAAC | 0.2 | 0.163 | 0.16 | 0.121 | -0.2 | 0.129 | 0.447 | 0.161 | -0.226 | -0.234 |
| CGTCCAAGGTCAGCAGGTCAGTGAAAGCGACGTG | 5.62 | 4 | 0.313 | 3.11 | -0.277 | 4.76 | 4.12 | 4.39 | 0.905 | 2.91 |
| CCGACTCGGGCAAGGTTACCATAACGCACAGCCA | -0.303 | 0.69 | -0.249 | 0.349 | -1.13 | 0.95 | 1.01 | 0.916 | -0.148 | -7.81e-07 |

| Sequence | PBM binding z-score [1] | PBM binding z-score [2] | PBM binding z-score [3] | PBM binding z-score [4] | PBM binding z-score [5] | PBM binding z-score [6] | PBM binding z-score [7] | PBM binding z-score [8] | PBM binding z-score [9] | PBM binding z-score [10] |
| --- | --- | --- | --- | --- | --- | --- | --- | --- | --- | --- |
| CAAACTAGGTCTCGAAAGGTCAAAGTCGAATGAC | 4.95 | 5.78 | 5.59 | 5.49 | 1.63 | 5.51 | 5.33 | 5.32 | 2.94 | 4.72 |
| CCTACTGGGCCCCGAAAGGTCATTGATTCAGTGA | 3.17 | 4.07 | 4.02 | 3.98 | 0.0468 | 3.93 | 1.14 | 2.68 | 0.29 | 1.58 |
| AGAATGAGGGTAAGATCAGGGAAACAGAATACAT | 0.539 | 0.166 | 0.147 | 0.566 | 0.276 | 0.918 | 0.981 | 0.698 | 0.455 | 0.409 |
| ACTTACGGGTCAACGAGTTTATAGCACGCGTATA | 6.09 | 4.46 | 1.02 | 4.03 | 0.714 | 5.4 | 5.37 | 5.02 | 2.4 | 4.12 |
| TCTTGTAGATCAGCAAGTTAAGAAAGCTGGCCAA | -0.13 | -0.113 | -0.739 | -0.0484 | -0.743 | 0.316 | -0.599 | 1.24 | 2.5 | 1.78 |
| CCTCGGAGGACAACAAGAGGTCAGAGCTGCCAGA | 2.12 | 3.5 | 3.68 | 2.35 | -0.358 | 2.82 | 1.01 | 1.62 | -0.0713 | 0.904 |
| AGACTGAGGTTATACGTAGATCAGGGAAGAAAGT | 1.99 | 2 | 0.184 | 1.55 | -0.196 | 2.58 | 0.936 | 0.937 | 0.367 | 0.756 |
| ATCTCTACGTAAAGTTCAGTGAAAGATCGATAGA | 0.641 | 1.57 | 1.36 | 1.02 | 1.16 | 1.36 | 1.04 | 2.47 | 1.02 | 1.96 |
| ACAGACAGGTGAGTGAAGGTAACTCAACTGGACG | 0.515 | -0.0792 | -0.448 | -0.39 | -0.735 | -0.0249 | 0.821 | 0.143 | 0.0922 | -0.0513 |
| GCTGCTAGGTCAACTCATGGTCAGCTAAAGCTCG | 4.3 | 2.9 | 0.227 | 2.29 | 0.577 | 3.73 | 2.73 | 3.12 | 0.277 | 1.79 |
| CCTGCTTGGTCATGGTCAGCTAATCTACAGTATG | -0.315 | -0.299 | -0.539 | -0.459 | -0.639 | -0.334 | -0.171 | -0.154 | -0.537 | -0.192 |
| CCTGTTAGGTCATGGTCAGCTAATCTACAGTATG | 4.26 | 2.77 | 0.732 | 2.3 | 0.739 | 3.71 | 1.92 | 2.38 | 0.613 | 1.33 |
| ACTATTAGTTGAGACGAGGGCAACCCATAGGTTG | 0.567 | -0.017 | -0.102 | 0.0689 | 0.34 | 0.296 | 0.846 | 0.162 | 0.398 | 0.326 |
| CGTCCAAGGTCATAGTAGGTCAGTGAAGACAGAT | 7.5 | 7.17 | 4.25 | 5.79 | 1.31 | 5.54 | 5.27 | 5.42 | 2.67 | 4.32 |
| ATCGAAAGGTCGAAGGTAAGTATACCCACCCGAA | 3.95 | 3.26 | 0.165 | 2.83 | 0.858 | 4.25 | 3.8 | 3.88 | 1.59 | 2.86 |
| ATATGTAGGTTTCATCCGGGTCATTCAGGCTATG | 1.4 | 1.72 | 0.315 | 2.07 | 0.658 | 3.09 | 2.23 | 2.17 | 0.721 | 1.43 |
| ATCTCAAGGTAACAAGTTCAGTGAAAGAGAGGAC | 1.2 | 1.29 | 0.665 | 0.971 | 0.9 | 1.4 | 0.619 | 1.08 | 0.731 | 1.03 |
| TAGCCTAGGGCATGGGCCAGTATACCACGCGAAC | -0.362 | -0.149 | -0.378 | -0.666 | -1.19 | -0.188 | 0.658 | 0.665 | -0.115 | 0.0783 |
| CAAACTAGGACACCGGAAGGTCAAAGTCCGCATG | 3.19 | 3.23 | 3.38 | 3.19 | 0.695 | 4.46 | 4.72 | 4.54 | 1.9 | 3.7 |
